IL1B secr inh: blocks inflammasome-driven IL-1 beta release | THP-1 LPS/ATP IL-1B secretion, AlphaLISA, 16 h; stronger effect = lower value | 360,000 compounds, 4.7% hits | activity change, % at 57.5 µM; in the data active = activity change below about -50%; inconclusive = mostly about -30% to -49%
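Secreted IL-1B measured by AlphaLISA bead assay after 16 h compound exposure of THP-1 cells; compounds (final up to 57.5 uM) added 1 h before LPS (250 ng/mL) and ATP (1.25 mM) stimulation; lower signal means less secretion.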
HT1080NT lethal: kills 2HG-producing HT-1080-NT fibrosarcoma cells; 360,000 compounds, 1.6% hits; HT-1080-NT fibrosarcoma viability, CellTiter-Glo ATP luminescence, 48 h; Potency, µM (doses to about 46.1 µM), without a hit: top-dose activity, negative = less viability, usual class: cytotoxic;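 note: NT is the 2HG producing partner of a matched IDH1 knockdown line; potency is the fitted concentration of half-maximal effect; 0% = DMSO-treated cells and -100% = media-only wells without cells; nearly all actives have a fitted effect of over 55% in size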
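750 cells/well, RPMI + 5% FBS; 2 h settle, compound pin-transfer, 48 h at 37 degrees C. CellTiter-Glo 10 min RT, luminescence. Normalized to DMSO and media-only wells.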
HT1080 IDH1KD tx: HT-1080 IDH1 knockdown cell toxicity (counter line) | HT-1080 IDH1 knockdown viability, ATP luminescence, 48 h | Potency, µM (titrated, usually from 46.1 µM), for inactives: at the highest dose activity, negative = toxicity, most hits filed as cytotoxic | 360,000 compounds, 2% hits | AID 686971;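 note: potency is the fitted concentration of half-maximal effect; 0% = DMSO wells and -100% = cell-free medium wells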
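Cytotoxicity counter-line: IDH1KD HT-1080, 48 h, CellTiter-Glo. Curves classed by r2, magnitude and activity.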
ELG1 DNA repair: blocks ELG1-dependent DNA repair in HEK293T cells. HEK293T ELG1-luciferase reporter, luminescence, 16 h; DNA damage induced by 5-fluorouridine. Potency, µM (highest dose often 46.1 µM), without a hit: at the top dose activity change, negative = inhibition, usual class: inhibitors. 330,000 compounds, 2.3% hits. AID 504467; note: potency is the fitted concentration of half-maximal effect; nearly all actives have a fitted effect of over 55% in size
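Step one: seed 2,000 cells per well. Step two: pin-transfer compound or DMSO alongside 5-fluorouridine. Step three: incubate 16 hr, 37 °C, 5% CO2. Step four: add ONE-Glo, wait 30 min, read luminescence.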
TDP1 cell CPT: DT40-hTDP1 cell growth loss with CPT; chicken DT40 Tdp1-/-;hTDP1 cells + 20 nM CPT, ATP luminescence, 48 h; Potency, µM (highest dose often 46.2 µM), for the others: top-dose activity change, negative = growth inhibition, usual class: inhibitors; 420,000 compounds, 12% hits; note: potency is the fitted concentration of half-maximal effect; nearly all actives have a fitted effect of over 55% in size
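Chicken DT40 Tdp1-/- cells complemented with human TDP1, 400 cells/well, exposed to compounds plus 20 nM camptothecin for at least 48 h at 37 C; viability read as ATP content by CellTiter-Glo luminescence.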
TDP1 cell noCPT: qHTS for Inhibitors of human tyrosyl-DNA phosphodiesterase 1 (TDP1): qHTS in cells in absence of CPT | DT40 Tdp1-/- hTDP1 cells, no CPT, ATP luminescence, 48 h | 420,000 compounds, 15% hits | Potency, µM (top dose mostly 46.2 µM), inactives show at the top dose activity change, negative = growth inhibition, hits mostly inhibitors | AID 686978, 2013; note: potency is the fitted concentration of half-maximal effect; nearly all actives have a fitted effect of over 55% in size
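Seeded 400 DT40-hTDP1 cells/well (vehicle DMSO, no 20 nM CPT); pinned compounds; ≥48 hr at 37 °C; CellTiter-Glo luminescence as viability measure.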
Starred values were filed as active, the others as inactive; ? = inconclusive; · = no result shown; [ ] = remark or other dose. Rows were chosen to be rich in hits. Some 19% of all compounds tested hit in one or more screens of this group. Unless noted, calls come from the whole dose curve; as a rule, active = well fitted curve in the direction sought with a large enough effect; inconclusive = small, poorly fitted or top-dose-only effect, or another doubt; inactive = no such curve, though single readings can be large; an effect the other way counts as inactive or inconclusive. Unless noted, % is set by controls: 0 for no effect and ±100 for the full control effect.

SMILES | IL1B secr inh | HT1080NT lethal | HT1080 IDH1KD tx | ELG1 DNA repair | TDP1 cell CPT | TDP1 cell noCPT
COc1ccc(OC)c(-c2csc(NC(=O)Cc3cccs3)n2)c1 | -17 | -2% | -1% | ? | -7% | ?
COc1ccc(CCN(C)C(=O)c2cc(S(=O)(=O)NCc3ccccc3)ccc2C)cc1OC | -13 | -12% | -2% | 8.2µM* | ? | ?
Cc1cc2nnc(SCC(=O)NCc3ccco3)n2c2ccccc12 | -24 | ? | ? | · | 4.6µM* | 4.6µM*
CC1CCCN(CCCOc2ccc(Cl)cc2Br)C1 (centres undefined) | -3 | -1% | -19% | ? | ? | ?
Cc1cccc(CNC(=O)c2ccc(NC(=O)N3CCSc4ccccc43)cc2)c1 | · | · | · | · | 16µM* | 9.2µM*
COc1ccc(C2c3c(n(C)c4ccccc34)C(=O)N2CC(=O)Nc2ccccc2F)cc1 (centres undefined) | · | · | · | · | 16µM* | ?
COc1ccc(-c2oc3ccc(-c4ccc(OC)nc4)cc3c2-c2ccc(OC)cc2)cc1 | -7 | 6% | 3% | · | ? | 15µM*
COc1cc(NC(=O)c2cc3cccc(OC)c3o2)cc(C(=O)Nc2cccc(C(F)(F)F)c2)c1 | 40 | ? | -17% | 12µM* | 6.5µM* | 5.2µM*
O=c1[nH]cnc2c1c(-c1ccccc1)cn2-c1ccc(Br)cc1 | ? | -15% | -19% | -22% | ? | 16µM*
CC(C)c1nn2c(=O)cc(COc3cccc(NC(=O)c4ccco4)c3)nc2s1 | -2 | 11% | 24% | 8% | ? | -7%
O=C(NCC1CCCO1)c1cc2c(=O)[nH]c3ccccc3c2s1 (centres undefined) | -6 | 6% | 4% | ? | -1% | -29%
CN1CCN(C(=O)CCn2c(=S)[nH]c3ccccc3c2=O)CC1 | -12 | 5% | 1% | · | 4% | 12%
N#Cc1cccc(NC(=O)N2CC3(CCN(C(=O)c4ccco4)CC3)C2)c1 | · | · | · | · | -3% | -12%
CCN(CC)S(=O)(=O)c1ccc2c(c1)N(CC(=O)N1CCN(c3cccc(OC)c3)CC1)C(=O)CO2 | · | · | · | · | 21µM* | ?
CCC(C)n1c(-c2cccs2)nc2nc3ccccc3nc21 (centres undefined) | 17 | -2% | -2% | ? | 18µM* | 12µM*
Cc1ccc2cc(C(c3nnnn3CC3CCCO3)N3CCc4ccccc4C3)c(=O)[nH]c2c1 (centres undefined) | -22 | 1% | 0% | 4% | -29% | ?
CCOc1ccc([C@@H]2CC=C(C(=O)O)[C@H](c3cccc(Cl)c3)N2S(=O)(=O)c2ccc(C)cc2)cc1 | 40 | 4% | 12% | 19% | ? | ?
COc1cccc(C2=NN(C(=O)c3ccco3)C(O)(C(F)(F)F)C2)c1 (centres undefined) | 0 | 4% | ? | ? | -3% | ?
CCc1cccc(C)c1NC(=O)CCCSc1nc2ccccc2s1 | 10 | -12% | -12% | ? | 18µM* | 16µM*
COc1cccc(CNC(=O)[C@@H]2CCCN2C(=O)[C@H]2CCCCN2C(=O)c2cccc(OC)c2)c1 | -10 | 19% | 2% | · | 0% | -13%
COc1cccc(NC(=S)N2CCCC2c2ccc(OC)c(OC)c2)c1 (centres undefined) | -6 | -5% | 3% | -27% | -18% | 29µM*
COc1ccc(-c2nn(-c3ccccc3)cc2CNC[C@H]2O[C@@H](n3cnc4c(N)ncnc43)[C@H](O)[C@@H]2O)cc1 | ? | 4% | -1% | ? | -11% | -15%
CCN(C(=O)CSc1ncccn1)C1CCS(=O)(=O)C1 (centres undefined) | -9 | -6% | 1% | -4% | -4% | 14%
CCOC(=O)C1(CCCc2ccccc2)CCN(C(=O)c2cnn(CC)c2)CC1 | -24 | -8% | -2% | 6% | 26µM* | 18µM*
COc1cc(NC(=S)NC(=O)c2cc(C)cc(C)c2)ccc1NC(=O)c1cccs1 | -19 | 22% | 2% | ? | ? | ?
SMILES | IL1B secr inh | HT1080NT lethal | HT1080 IDH1KD tx | ELG1 DNA repair | TDP1 cell CPT | TDP1 cell noCPT
COc1ccc(-c2[nH]ncc2CN(C)C(C)c2cccs2)c(F)c1 (centres undefined) | -10 | 2% | -6% | -5% | 16µM* | ?
CC(=O)NCCNc1ncnc2ccc(-c3c(C)noc3C)cc12 | · | · | · | · | ? | -29%
Cc1c(C#N)c(O)n(CCO)c(=O)c1N=Nc1ccc(S(N)(=O)=O)cc1 | 7 | 0% | 11% | -11% | -29% | 9%
COc1ccc(-c2oc3c(OC)c(OC)c(OC)c(O)c3c(=O)c2OC)cc1OC | 34 | -10% | -12% | 12µM* | ? | 21µM*
CCc1ccc(-n2c(=O)c3c4c(sc3n(Cc3cc(=O)n5c(C)cccc5n3)c2=O)CCC4)cc1 | · | · | · | · | ? | 12µM*
Cc1ccc(S(=O)(=O)Oc2ccc(/C=N/NC(=O)c3nn(C)cc3Cl)cc2)cc1 | 0 | 13% | 12% | ? | -23% | -9%
Cc1cc(C)nc(NC2=NCCN2C(=S)Nc2ccc(C)c(C)c2)n1 | · | 7% | ? | 19% | 2% | ?
COc1ccc(-n2nnnc2C2CCN(S(=O)(=O)c3cccc(Cl)c3C)CC2)cc1 | · | · | · | · | 21µM* | 26µM*

Source: PubChem (National Center for Advancing Translational Sciences (NCATS))
